The source made the active and inactive calls. Unless noted, no rule for the calls is given here.
Experiments:
[1] = HepG2 liver cancer cell viability effects, profiling panel, resazurin fluorescence, 24 h, PK04 Diversity Set (AID 1172); conditions: higher = more signal; also: test concentration not given here
[2] = basal S. cerevisiae growth modulation, no modifier, primary screen, OD600, strain BY4716, 24 h, basal condition (AID 1173); conditions: OD600, 24 h, higher = more signal, called active from +8 up or from −8 down
[3] = MM1S myeloma cell viability, profiling panel, resazurin fluorescence, basal, 24 h, PK04 Diversity Set (AID 1174); conditions: higher = more signal, called active from +8 up or from −8 down;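 also: MM1S multiple myeloma cell line; test concentration not given here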
[4] = biological target: Dihydroorotate dehydrogenase (quinone), mitochondrial (Plasmodium falciparum (isolate 3D7)) (UniProt Q08210); assay: PfDHODH enzyme inhibitors, primary screen, biochemical, C-terminal His tag, absorbance 600 nm (AID 1175); conditions: DCIP absorbance 600 nm, higher = more signal, called active from +8 up or from −8 down;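 also: recombinant parasite enzyme with a five histidine tag at its C terminus; test concentration not given here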
[5] = P. aeruginosa biofilm formation inhibitors, primary screen, strain PAO1, LB-PBS medium, absorbance 600 nm (AID 1176); also: test concentration not given here; conditions: P. aeruginosa PAO1 growth/biofilm, A600, 12 h; higher = more signal
[6] = S. cerevisiae RM11-1a growth modifiers, primary screen, strain RM11-1a, OD600, basal, 24 h (AID 1177); conditions: OD600, 24 h, higher = more signal, called active from +8 up or from −8 down;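 also: cultures grown under basal conditions with no added stressor; test concentration not given here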
[7] = E. coli acrAB mutant growth effects, primary screen, E. coli filamentation inducers, strain DRC39, OD650, 24 h (AID 1178); conditions: higher = more signal, called active from +8 up or from −8 down;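 also: growth measured as culture turbidity by optical density at 650 nm; test concentration not given here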
[8] = E. coli acrAB mutant growth effects, primary screen, E. coli filamentation inducers, strain DRC39, OD650, 48 h (AID 1179);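 also: screen aims at cell division blockers that make cells filament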; conditions: E. coli DRC39 delta-acrAB growth, higher = more signal, called active from +8 up or from −8 down
[9] = RPMI8226 myeloma cell viability, profiling panel, resazurin fluorescence, basal, 24 h, PK04 Diversity Set (AID 1180); conditions: higher = more signal;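 also: RPMI8826 multiple myeloma cell line at 5000 cells per well; test concentration not given here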
[10] = biological target: E3 ubiquitin-protein ligase XIAP (Homo sapiens) (UniProt P98170); assay: XIAP binders, primary screen, biophysical, small-molecule microarray, fluorescence 635 nm (AID 1181); conditions: small-molecule microarray binding, higher = more signal;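 also: score merges 667 nm emission and signal to noise over triplicate slides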
Sequence of E3 ubiquitin-protein ligase XIAP (Homo sapiens) (P98170 whole entry, looked up): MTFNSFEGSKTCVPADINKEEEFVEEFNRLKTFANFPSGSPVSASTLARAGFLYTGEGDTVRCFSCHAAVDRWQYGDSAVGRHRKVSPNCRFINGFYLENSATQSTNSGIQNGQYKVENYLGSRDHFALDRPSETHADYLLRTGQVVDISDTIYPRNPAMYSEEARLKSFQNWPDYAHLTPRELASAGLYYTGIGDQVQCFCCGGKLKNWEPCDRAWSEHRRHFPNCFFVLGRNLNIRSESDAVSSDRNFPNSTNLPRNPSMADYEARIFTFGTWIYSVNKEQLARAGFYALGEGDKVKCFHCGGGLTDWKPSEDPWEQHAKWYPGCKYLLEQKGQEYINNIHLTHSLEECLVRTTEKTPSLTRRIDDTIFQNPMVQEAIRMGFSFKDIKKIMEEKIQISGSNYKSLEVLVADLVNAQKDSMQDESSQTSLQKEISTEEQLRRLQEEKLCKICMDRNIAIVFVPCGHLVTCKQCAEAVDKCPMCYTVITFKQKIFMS

Sequence of Dihydroorotate dehydrogenase (quinone), mitochondrial (Plasmodium falciparum (isolate 3D7)) (Q08210 whole entry, looked up): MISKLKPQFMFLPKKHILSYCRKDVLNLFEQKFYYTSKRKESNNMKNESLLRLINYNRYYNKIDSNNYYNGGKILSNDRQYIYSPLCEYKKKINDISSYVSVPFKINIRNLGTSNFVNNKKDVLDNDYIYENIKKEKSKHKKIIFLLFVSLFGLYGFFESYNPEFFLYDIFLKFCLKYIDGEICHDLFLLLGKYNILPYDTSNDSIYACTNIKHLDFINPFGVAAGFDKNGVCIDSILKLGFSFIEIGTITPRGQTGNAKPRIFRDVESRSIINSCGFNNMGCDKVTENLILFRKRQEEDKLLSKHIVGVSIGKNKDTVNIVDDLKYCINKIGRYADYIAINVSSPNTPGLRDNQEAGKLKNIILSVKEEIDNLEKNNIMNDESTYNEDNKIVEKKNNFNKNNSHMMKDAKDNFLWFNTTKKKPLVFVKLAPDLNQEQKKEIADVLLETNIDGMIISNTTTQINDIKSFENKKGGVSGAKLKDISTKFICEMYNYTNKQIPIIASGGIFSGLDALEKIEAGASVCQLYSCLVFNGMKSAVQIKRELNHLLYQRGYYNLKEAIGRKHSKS

CCOC(=O)C[C@H]1[C@H](OC(=O)c2ccc(C(=O)c3ccccc3)cc2)[C@@H](NC(=O)C2CCCCC2)c2cc(OCCCO)ccc2N1C(=O)c1ccccc1
z-score [1]: -0.341
z-score [2]: -0.153 (inactive)
z-score [3]: -0.239 (inactive)
composite z-score [4]: -1.06 (inactive)
z-score [5]: 0.0186 (inactive)
z-score [6]: -0.3 (inactive)
z-score [7]: -0.715 (inactive)
z-score [8]: -0.549 (inactive)
z-score [9]: -0.125
composite z-score [10]: -0.145

COCCOC(=O)N1C(=O)[C@@]2(c3cc(C#CCNC(N)=O)ccc31)[C@H](c1ccc(O)cc1)N1[C@H](c3ccccc3)[C@H](c3ccccc3)OC(=O)[C@H]1[C@@H]2C(=O)NC[C@H](O)c1ccccc1
z-score [1]: -0.197
z-score [2]: 0.947 (inactive)
z-score [3]: 0.302 (inactive)
composite z-score [4]: 0.924 (inactive)
z-score [5]: 0.69 (inactive)
z-score [6]: 1.23 (inactive)
z-score [7]: 0.248 (inactive)
z-score [8]: 0.193 (inactive)
z-score [9]: -0.949
composite z-score [10]: -0.0807

COc1ccc(C#Cc2ccc3c(c2)[C@]2(C(=O)N3)[C@H](C(=O)NC[C@H](O)c3ccccc3)[C@H]3C(=O)O[C@H](c4ccccc4)[C@H](c4ccccc4)N3[C@@H]2c2ccccc2OCCO)cc1
z-score [1]: -1.62
z-score [2]: 1.32 (inactive)
z-score [3]: -4.48 (inactive)
composite z-score [4]: -0.0131 (inactive)
z-score [5]: 2.4 (inactive)
z-score [6]: 2.27 (inactive)
z-score [7]: -0.444 (inactive)
z-score [8]: -0.849 (inactive)
z-score [9]: -5.2
composite z-score [10]: 0.0297

[N-]=[N+]=NCc1ccccc1[C@H]1OC(c2ccc(OCCCO)cc2)=N[C@@]1(CCS(=O)(=O)c1ccccc1)C(=O)N1CCOCC1
z-score [1]: -0.0894
z-score [2]: 0.798 (inactive)
z-score [3]: -0.306 (inactive)
composite z-score [4]: 0.274 (inactive)
z-score [5]: 0.631 (inactive)
z-score [6]: 0.686 (inactive)
z-score [7]: 0.186 (inactive)
z-score [8]: -0.109 (inactive)
z-score [9]: -0.8
composite z-score [10]: -0.309

Cc1ccc(S[C@]2(C(=O)NC3CC3)CC(=O)N(Cc3ccccc3)[C@@H]2c2ccc(CO)cc2)cc1
z-score [1]: -0.177
z-score [2]: -1.71 (inactive)
z-score [3]: 0.262 (inactive)
composite z-score [4]: -0.867 (inactive)
z-score [5]: 0.196 (inactive)
z-score [6]: -0.5 (inactive)
z-score [7]: 0.354 (inactive)
z-score [8]: -0.255 (inactive)
z-score [9]: 0.35
composite z-score [10]: 0.0424

COc1cc(CO)ccc1OC(C)=O
z-score [1]: -0.386
z-score [2]: -0.277 (inactive)
z-score [3]: -0.779 (inactive)
composite z-score [4]: -1.75 (inactive)
z-score [5]: -0.248 (inactive)
z-score [6]: -1.18 (inactive)
z-score [7]: 0.35 (inactive)
z-score [8]: 0.915 (inactive)
z-score [9]: -0.927
composite z-score [10]: -0.17

CCC[C@@H]1C=C(C(=O)O)[C@H](c2ccc(C)cc2)N1S(=O)(=O)c1ccc(C)cc1
z-score [1]: -0.795
z-score [2]: 0.0188 (inactive)
z-score [3]: -0.522 (inactive)
composite z-score [4]: -0.0451 (inactive)
z-score [5]: 0.89 (inactive)
z-score [6]: -0.213 (inactive)
z-score [7]: -0.591 (inactive)
z-score [8]: 0.0595 (inactive)
z-score [9]: -2.01
composite z-score [10]: 0.22

CN1C=C(C(=O)OCCS(C)(=O)=O)C(C(=O)OCCS(C)(=O)=O)=CC(CCCO)=CC1C1CC1 (stereo not given)
z-score [1]: 0.427
z-score [2]: -2.11 (inactive)
z-score [3]: -0.16 (inactive)
composite z-score [4]: -1.23 (inactive)
z-score [5]: -0.353 (inactive)
z-score [6]: -0.558 (inactive)
z-score [7]: 1.38 (inactive)
z-score [8]: 1.29 (inactive)
z-score [9]: 0.0101
composite z-score [10]: -0.366

O=C1O[C@H](c2ccccc2)[C@H](c2ccccc2)N2[C@H]1[C@@H](C(=O)O)[C@]1(C(=O)Nc3ccc(C#CC4=CCCCC4)cc31)[C@H]2c1ccc(OCCO)cc1
z-score [1]: 0.732
z-score [2]: 0.0899 (inactive)
z-score [3]: 0.533 (inactive)
composite z-score [4]: -14.1 (active)
z-score [5]: 3.39 (inactive)
z-score [6]: 1.26 (inactive)
z-score [7]: 0.668 (inactive)
z-score [8]: -0.175 (inactive)
z-score [9]: -0.219
composite z-score [10]: -0.271

C=CCNC(=O)[C@@H]1[C@H]2C(=O)O[C@H](c3ccccc3)[C@H](c3ccccc3)N2[C@H](c2ccc(O)cc2)[C@@]12C(=O)N(C(=O)OCCOC)c1ccccc12
z-score [1]: 0.09
z-score [2]: 0.57 (inactive)
z-score [3]: 0.177 (inactive)
composite z-score [4]: -0.186 (inactive)
z-score [5]: 0.817 (inactive)
z-score [6]: 1.01 (inactive)
z-score [7]: -0.233 (inactive)
z-score [8]: -0.33 (inactive)
z-score [9]: 0.209
composite z-score [10]: -0.17

Reference: PubChem BioAssay
